Measurements reported in PubChem BioAssay (NCI).
The panel holds about 83,000 compounds, 20% with a hit somewhere; the sample as a whole holds those more often.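 Treatment: one concentration, 48 hours, 96-well format. Scoring: percent growth, with anything below 10 considered active.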 Values without a mark were called inactive. The source made the active and inactive calls.

Key:
Assay in all cases: NCI-60 one-dose screen, 48 h (100 = growth as untreated, 0 = no growth, -100 = all killed)
Conditions in all cases: 10 µM unless noted
SN12C renal = test system: SN12C renal
UO-31 renal = test system: UO-31 renal
TK-10 renal = test system: TK-10 renal
ACHN renal = test system: ACHN renal
CAKI-1 renal = test system: CAKI-1 renal
A498 renal = test system: A498 renal
CCRF-CEM leukemia = test system: CCRF-CEM leukemia
MOLT-4 leukemia = test system: MOLT-4 leukemia
SR leukemia = test system: SR leukemia
RPMI-8226 leukemia = test system: RPMI-8226 leukemia
OVCAR-5 ovarian = test system: OVCAR-5 ovarian
OVCAR-4 ovarian = test system: OVCAR-4 ovarian
IGROV1 ovarian = test system: IGROV1 ovarian
OVCAR-3 ovarian = test system: OVCAR-3 ovarian
HS 578T breast = test system: HS 578T breast
NCI/ADR-RES ovarian = test system: NCI/ADR-RES ovarian
EKVX NSCLC = test system: EKVX NSCLC
SK-OV-3 ovarian = test system: SK-OV-3 ovarian
OVCAR-8 ovarian = test system: OVCAR-8 ovarian

Row | SMILES | growth (SN12C renal) | growth (UO-31 renal) | growth (TK-10 renal) | growth (ACHN renal) | growth (CAKI-1 renal) | growth (A498 renal) | growth (CCRF-CEM leukemia) | growth (MOLT-4 leukemia) | growth (SR leukemia) | growth (RPMI-8226 leukemia) | growth (OVCAR-5 ovarian) | growth (OVCAR-4 ovarian) | growth (IGROV1 ovarian) | growth (OVCAR-3 ovarian) | growth (HS 578T breast) | growth (NCI/ADR-RES ovarian) | growth (EKVX NSCLC) | growth (SK-OV-3 ovarian) | growth (OVCAR-8 ovarian)
1 | Cc1ccc(S(=O)(=O)/C(=C\c2ccc(Cl)cc2)C(=O)c2ccccc2)cc1 | 98.9% | 90.1% | 124% | 109% | 87.3% | 99.4% | 97.7% | 99.1% | 105% | 103% | 114% | 107% | 109% | 119% | 119% | 104% | – | – | –
2 | O=C(Nc1ccncc1)C(=O)c1cn(S(=O)(=O)c2ccc(Cl)cc2)c2ccccc12 | 34% | 42.1% | 81.9% | 52.8% | – | 53.6% | – | 48% | 28.3% | 31.4% | 64.7% | 49% | 39.7% | -22.3% (active) | – | -4.89% (active) | 53.5% | 91.7% | –
3 | Cc1cccc(/C=N/Nc2cc(C)c3cccc(C)c3n2)n1 | 94.6% | 76.5% | 111% | 92.1% | 98.3% | 97.7% | 74% | 67.9% | 47.2% | 60.8% | 94.3% | – | 96.7% | 102% | 108% | 84.5% | – | 115% | 83.3%
4 | O=C(Nc1ccncc1)C(=O)c1cn(S(=O)(=O)c2ccc(Oc3ccccc3)cc2)c2ccccc12 | 84.9% | 62.3% | 102% | 86.3% | 57% | 34.7% | – | – | 92.9% | 76.4% | 87.5% | 88.3% | 82.7% | 112% | – | 92.5% | 42.3% | 86.4% | 99.3%
5 | Nc1cc2c(cc1C(=O)c1cccc(F)c1)OCCO2 | 90.1% | 68.8% | 94% | 105% | 88.4% | 96.5% | – | – | – | – | 98.2% | 105% | 89.7% | 116% | – | 97.9% | 92.5% | 93.3% | 91.1%
6 | C=C1CCC[C@]2(C)CCC[C@H](C)[C@@H](OC(C)=O)[C@@H]3OC(=O)C(=C)[C@@H]3C[C@H]1O2 | 68.5% | 87.1% | 109% | 80.1% | 69.4% | 68.7% | – | 64% | – | 54.8% | 101% | 61.2% | 81.8% | 47.9% | 78% | 73.6% | 77.3% | 85% | 61.5%
7 | COc1ccc(C(=O)N2NC(=O)/C(=C/c3ccccc3F)N=C2c2ccccc2)cc1 | 99% | 89.8% | 108% | 122% | 98.9% | 104% | – | 109% | 104% | 119% | 108% | 106% | 107% | 114% | 110% | 105% | 103% | – | 101%
8 | O=S1(=O)CCC(N(/N=C/c2ccco2)c2ccccc2)C1 (configuration not stated) | 109% | 86% | 101% | 106% | 107% | 113% | 94% | 97.1% | 91% | 100% | 107% | 127% | 104% | 105% | 94.3% | 98.7% | – | 110% | 94.7%
9 | Cc1cc(C2=NNC(=O)Cc3cc4c(cc32)OCCO4)cc(C)c1N | 43.6% | 40% | 60.6% | 48.7% | 40.4% | 24.2% | – | 52.2% | 27.5% | 52.8% | 75.8% | 56.8% | 44.7% | -28.5% (active) | 24.9% | -4.6% (active) | – | 20.2% | 54.8%
10 | O=C(NCc1cn(Cc2cccc(Oc3ccccc3)c2)nn1)c1cccnc1Nc1ccc(F)cc1 | 44.4% | 59.3% | 83.8% | 72.3% | 53.9% | 26.5% | – | – | 28.3% | – | 89.3% | 86.1% | 79.4% | 35.9% | 76.7% | 31.7% | 61.8% | 52.2% | 67.2%
11 | COc1cc(/C(C#N)=C/c2ccc3c(c2OC)OCO3)cc2c1OCO2 | 36.6% | 41.7% | 54.3% | 51.6% | 42.9% | 8.92% (active) | – | 50.6% | – | 32.3% | 42.7% | 56.3% | 37.7% | -36% (active) | – | -7.38% (active) | 45.9% | 16.2% | 28.8%
12 | COc1ccc(-c2cnoc2-c2ccc(OC)cc2O)cc1 | 37.2% | 74.5% | 86.9% | 57.4% | 45.2% | 7.36% (active) | – | 44.2% | – | 49.6% | 64.1% | 75.1% | 51.6% | -11.3% (active) | -7.48% (active) | -21% (active) | 82.9% | 30% | 51.4%
13 | COc1ccc(-c2cc3c(OC)c(OC)c(OC)cc3oc2=O)cc1 | 56.4% | 77.9% | 85% | 66.8% | 57.1% | 34.2% | – | 64.7% | – | 54.6% | 74% | 81.3% | 61.6% | 5.53% (active) | 33.3% | – | 64.3% | 67.1% | 67%
14 | CC(=O)Nc1nc(N)nc(NC(C)=O)c1N=O | 106% | 93.3% | 114% | 104% | – | 118% | 112% | 113% | 100% | 118% | 108% | 127% | 131% | 99.7% | 104% | 97.2% | – | 103% | 109%
15 | COc1ccc(NC(=O)c2cc(OC)c(OC)c(OC)c2)cc1O | 43.4% | 66.8% | 88.9% | 57.6% | 46.8% | 46% | – | 64.4% | – | 51.8% | 83.4% | 57.4% | 54.7% | -27.6% (active) | -10.2% (active) | 13.2% | 97.1% | 29.1% | 57.6%
16 | COc1cccc(-c2cc3c(O)cc(C#N)cc3[nH]2)c1 | 66.1% | 106% | 97.9% | 87.6% | 88.4% | 71.7% | – | 81.8% | – | 36.1% | 94.7% | – | 103% | 114% | 43.6% | 89.2% | 77.8% | – | 106%
17 | O=C(Nc1ccc2c(c1)OCO2)C(=O)c1c[nH]c2cc(F)ccc12 | 79.5% | 71.2% | 72.7% | 44.9% | 32.7% | 55% | – | 63.1% | – | 64% | 77.6% | – | 59.6% | 50.5% | 50.1% | 47.6% | 72.4% | 59.7% | 59%
18 | COc1ccc(C(=O)N2NC(=O)/C(=C/c3ccc(Br)cc3)N=C2c2ccccc2)cc1 | 74.1% | 92.8% | 107% | 87.8% | 96.9% | 83.5% | – | 17.3% | 57.2% | 71.7% | 91.4% | 92.7% | 92.5% | 119% | 94.9% | 83.4% | 95.7% | – | 78.4%
19 | COc1cc(Nc2ncccc2C(=O)NCc2cn(Cc3cccc(Oc4ccccc4)c3)nn2)cc(OC)c1 | 42.9% | 49.8% | 70.4% | 53.6% | 36.9% | 24.2% | – | – | 25.3% | – | 83.2% | 70.6% | 58.5% | -2.42% (active) | 49.1% | 9.54% (active) | 46.2% | 41.9% | –
20 | COc1ccc(/C(C#N)=C/c2cc(OC)c(OC)c(OC)c2)cc1 | 58.4% | 55% | 68.3% | 49.4% | 50% | 33.6% | 26.8% | 32.3% | 11.8% | 31.2% | 65.6% | 87.8% | 44.9% | 36.1% | 91.4% | 20.7% | – | 47.6% | 57.4%
21 | Cc1ccc(S(=O)(=O)n2cc(C(=O)C(=O)Nc3ccncc3)c3ccccc32)cc1 | 39.8% | 43.1% | 87.9% | 52.3% | 42.1% | 74.1% | – | 50.7% | 28.8% | 37.5% | 57.6% | 56% | 45.1% | -12.1% (active) | 23.2% | 5.21% (active) | – | 96.6% | 43.2%
22 | CCc1cnc(=S)n(-c2ccccc2)c1 | 103% | 97% | 122% | 99.6% | – | 117% | 129% | 125% | 99.6% | 119% | 97.3% | 135% | 105% | 98.5% | 108% | 98.3% | – | 105% | 113%
23 | Nc1cccc(Cl)c1N | 112% | 71.2% | 93% | 90.4% | 96.4% | 114% | 71% | 93.1% | 92.5% | 69.3% | 108% | 94.4% | 88% | 109% | 98.9% | 102% | – | 94.3% | 105%
24 | O=C(Nc1ccncc1)C(=O)c1cn(S(=O)(=O)c2ccccc2F)c2ccccc12 | 33.8% | 52.9% | 101% | 56.8% | 35.6% | 49.7% | – | 39.1% | 16.4% | 9.83% (active) | 69.3% | 57.1% | 52% | -27.1% (active) | 12.1% | – | 49.2% | 87.5% | –
25 | CC(=O)Oc1cccc(S(=O)(=O)n2cc(C(=O)C(=O)Nc3ccncc3)c3ccccc32)c1 | 85.1% | 75.3% | 102% | 88% | 67.5% | 63.3% | – | 90.9% | – | 65.2% | 90.8% | 78% | 84.7% | 101% | 98.5% | – | 51.4% | 92.5% | 89.7%
26 | COc1ccc(S(=O)(=O)n2cc(C(=O)C(=O)Nc3ccncc3)c3ccccc32)cc1F | 73.7% | 81.8% | 102% | 66.7% | 55.3% | 73.4% | – | – | – | 48.6% | 81.1% | 73.4% | 72% | 85.6% | 88.1% | 67.2% | 39.5% | 85% | 69%
